Some structures have more than one record in an assay (separate samples or runs), and their calls can disagree. Activity calls are given as the source filed them. How the source made its calls: active means hit-call score of the fitted dose curve at least 0.9, where 1 is the maximum; inactive means score below 0.9.
Key:
[1] = molecular target: Transcription factor E2F1 (Homo sapiens) (UniProt Q01094); experiment: ATG_E2F_CIS: Attagene CIS-FACTORIAL HepG2 Assay for human E2F Transcription Factor 1 (AID 2282935); conditions: HepG2 Attagene cis-reporter, E2F reporter RNA transcripts; actives raise or lower the signal
Sequence of Transcription factor E2F1 (Homo sapiens) (Q01094 whole entry, looked up): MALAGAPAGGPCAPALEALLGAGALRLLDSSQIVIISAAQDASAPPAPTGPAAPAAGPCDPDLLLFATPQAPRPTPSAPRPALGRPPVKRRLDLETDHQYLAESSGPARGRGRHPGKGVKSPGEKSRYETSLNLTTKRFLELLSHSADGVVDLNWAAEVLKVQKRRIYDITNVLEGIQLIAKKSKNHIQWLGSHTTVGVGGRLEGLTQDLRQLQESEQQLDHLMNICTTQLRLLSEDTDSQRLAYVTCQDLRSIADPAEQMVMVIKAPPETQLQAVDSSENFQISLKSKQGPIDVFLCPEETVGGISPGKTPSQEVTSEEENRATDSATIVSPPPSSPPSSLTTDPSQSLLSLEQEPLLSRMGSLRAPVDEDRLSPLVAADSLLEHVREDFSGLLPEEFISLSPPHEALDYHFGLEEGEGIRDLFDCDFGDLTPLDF
In short: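 Fluorescent RT-PCR products, digested with HpaI for 2 h at 37 C, are separated by capillary electrophoresis. Source RNA comes from transfected HepG2 cultures treated for 24 h.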

[2] = ATG_E_Box_CIS: Attagene CIS-FACTORIAL HepG2 Assay for human Enhancer Box (E-box) (AID 2282936); conditions: HepG2 E-box cis-reporter transcription, actives raise or lower the signal
In short: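 Fluorescent reporter fragments separated by capillary electrophoresis gave the signal; mRNA came from HepG2 cells transfected with cis-element reporters and treated 24 h. Curves fitted bidirectionally relative to DMSO controls.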

[3] = ATG_M_61_CIS: Attagene CIS-FACTORIAL HepG2 Assay for M61 Transcription Factor (Internal Marker) (AID 2282937); conditions: HepG2 Attagene CIS-FACTORIAL M61 internal marker reporter; actives raise or lower the signal
In short: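 Cells were transfected with reporter units under cis-regulatory promoters, treated with chemicals for 24 h, then lysed for RNA. Reporter transcripts were quantified by RT-PCR and capillary electrophoresis, and activity was fitted bidirectionally against DMSO.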

[4] = ATG_EGR_CIS: Attagene CIS-FACTORIAL HepG2 Assay for human Early Growth Response 1 (EGR1) (AID 2282938); conditions: HepG2 Attagene CIS-FACTORIAL EGR reporter mRNA; actives raise or lower the signal
In short: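 Endogenous TF activity in HepG2 liver cells was gauged through cis-promoter reporter constructs transiently transfected. After 24 h dosing, reporter mRNA was quantified by RT-PCR and capillary electrophoresis, and curves fitted in both directions versus DMSO.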

[5] = ATG_M_19_CIS: Attagene CIS-FACTORIAL HepG2 Assay for M19 Transcription Factor (Internal Marker) (AID 2282939); conditions: HepG2 Attagene CIS-FACTORIAL M19 internal marker reporter; actives raise or lower the signal
In short: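 HepG2 cells transiently transfected with cis-regulated multiple reporter transcription units were dosed for 24 h; reporter mRNA was quantified by RT-PCR, 6-FAM primer-extension labelling, HpaI digestion and capillary electrophoresis, with bidirectional fitting against DMSO baseline.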

[6] = ATG_ERE_CIS: Attagene CIS-FACTORIAL HepG2 Assay for Estrogen Response Element (ERE) (AID 2282940); conditions: HepG2 ERE cis-reporter, Attagene RNA transcript; actives raise or lower the signal
In short: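 HepG2 cells transiently transfected with cis-promoter-driven multiplexed reporter transcription units report endogenous TF activity. After 24 h compound exposure, reporter mRNA is quantified by RT-PCR with capillary electrophoresis fluorescence; bidirectional fitting versus DMSO baseline.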

[7] = ATG_Ets_CIS: Attagene CIS-FACTORIAL HepG2 Assay for human Erythroblast Transformation Specific (ETS) (AID 2282941); conditions: HepG2 ETS cis-reporter transcription, actives raise or lower the signal
In short: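 Endogenous transcription factor activity read as reporter mRNA via RT-PCR and capillary electrophoresis, with gain or loss fitted bidirectionally against DMSO. Human HepG2 liver cells, transiently transfected CIS reporter constructs, 24 h exposure.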

[8] = molecular target: Hepatocyte nuclear factor 3-beta (Homo sapiens) (UniProt Q9Y261); experiment: ATG_FoxA2_CIS: Attagene CIS-FACTORIAL HepG2 Assay for human Forkhead box A2 (FOXA2) (AID 2282942); conditions: HepG2 cis-reporter transcription factor activity, 24 h; actives raise or lower the signal
Sequence of Hepatocyte nuclear factor 3-beta (Homo sapiens) (Q9Y261 whole entry, looked up): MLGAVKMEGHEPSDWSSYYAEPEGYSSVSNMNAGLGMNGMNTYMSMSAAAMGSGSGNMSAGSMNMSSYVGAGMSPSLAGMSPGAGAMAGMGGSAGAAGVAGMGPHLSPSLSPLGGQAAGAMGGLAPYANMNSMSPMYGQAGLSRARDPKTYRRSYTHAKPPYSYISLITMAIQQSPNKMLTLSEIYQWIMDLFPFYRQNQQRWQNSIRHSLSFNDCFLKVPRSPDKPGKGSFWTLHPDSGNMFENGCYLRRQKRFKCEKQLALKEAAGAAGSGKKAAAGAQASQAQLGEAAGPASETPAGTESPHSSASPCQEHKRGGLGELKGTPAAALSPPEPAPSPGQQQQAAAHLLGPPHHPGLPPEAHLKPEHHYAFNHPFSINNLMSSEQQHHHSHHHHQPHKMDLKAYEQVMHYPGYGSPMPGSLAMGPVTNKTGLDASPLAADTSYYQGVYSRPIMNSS
In short: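 Endogenous transcription factor activity was read in HepG2 cells carrying transiently transfected cis-promoter reporter units. After 24 h dosing, reporter mRNA was quantified by RT-PCR and capillary electrophoresis, and values fitted bidirectionally versus DMSO.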

[9] = ATG_FoxO_CIS: Attagene CIS-FACTORIAL HepG2 Assay for human Forkhead box O (FoxO) (AID 2282943); conditions: HepG2 Attagene cis-reporter, FoxO element, mRNA; actives raise or lower the signal
In short: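 HepG2, transient MRTU transfection (cis element, endogenous TFs). Dose 24 h. TriZol RNA → oligo(dT) RT → PCR → 6-FAM primer extension → HpaI cut → CE. Gain/loss vs DMSO.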

[10] = ATG_GATA_CIS: Attagene CIS-FACTORIAL HepG2 Assay for human GATA Binding Protein (AID 2282944); conditions: HepG2 GATA cis-element reporter, Attagene multiplex mRNA; actives raise or lower the signal
In short: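 HepG2 cells transiently transfected with multiplexed cis-element reporter units reflecting endogenous transcription factor activity; reporter mRNA measured after 24 h dosing by RT-PCR, 6-FAM labeling, HpaI digestion and capillary electrophoresis. Bidirectional fitting versus DMSO baseline.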

[11] = ATG_GLI_CIS: Attagene CIS-FACTORIAL HepG2 Assay for human Zinc Finger Protein GLI1 (AID 2282945); conditions: HepG2, Attagene cis-factorial reporter mRNA, GLI element; actives raise or lower the signal
In short: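 Bidirectional curve fits relative to DMSO, using reporter mRNA levels from RT-PCR plus capillary electrophoresis. Cells were HepG2 transiently carrying cis-regulated reporter constructs, harvested 24 h after dosing.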

[12] = molecular target: Bile acid receptor (Homo sapiens) (UniProt Q96RI1); experiment: ATG_IR1_CIS: Attagene CIS-FACTORIAL HepG2 Assay for human Nuclear Receptor Subfamily 1 Group H Member 4 (NR1H4), IR1 submotif (AID 2282946); conditions: IR1 reporter transcription, actives raise or lower the signal
Sequence of Bile acid receptor (Homo sapiens) (Q96RI1 whole entry, looked up): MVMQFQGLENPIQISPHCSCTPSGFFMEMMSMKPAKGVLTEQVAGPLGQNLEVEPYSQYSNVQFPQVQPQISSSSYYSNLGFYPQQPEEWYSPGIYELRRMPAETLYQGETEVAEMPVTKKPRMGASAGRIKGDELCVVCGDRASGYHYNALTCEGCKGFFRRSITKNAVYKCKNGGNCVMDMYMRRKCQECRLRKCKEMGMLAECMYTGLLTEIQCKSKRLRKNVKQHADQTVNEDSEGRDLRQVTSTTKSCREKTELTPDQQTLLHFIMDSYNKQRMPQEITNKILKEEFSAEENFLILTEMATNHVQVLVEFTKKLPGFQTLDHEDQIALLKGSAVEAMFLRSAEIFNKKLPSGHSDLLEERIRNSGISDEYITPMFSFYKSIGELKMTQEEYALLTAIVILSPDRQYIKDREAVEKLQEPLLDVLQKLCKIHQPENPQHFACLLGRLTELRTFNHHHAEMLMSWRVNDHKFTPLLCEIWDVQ
In short: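 HepG2 cells transiently transfected with multiplexed cis-element reporter units read endogenous transcription factor activity. After 24 h compound exposure, reporter mRNA was quantified by RT-PCR, fluorescent labelling, HpaI digestion and capillary electrophoresis; bidirectional fitting versus DMSO baseline.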

[13] = ATG_ISRE_CIS: Attagene CIS-FACTORIAL HepG2 Assay for human Interferon Regulatory Factor 1 (IRF1) binding to an Interferon-Stimulated Response Element (ISRE) (AID 2282948); conditions: HepG2 ISRE cis-reporter (Attagene), mRNA transcription readout; actives raise or lower the signal
In short: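 Endogenous transcription factor activity read as reporter transcript abundance via RT-PCR and capillary electrophoresis. HepG2 cells transiently transfected, 24 h chemical exposure. Gain or loss fitted against DMSO baseline.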

[14] = ATG_M_32_CIS: Attagene CIS-FACTORIAL HepG2 Assay for M32 Transcription Factor (Internal Marker) (AID 2282949); conditions: HepG2 Attagene cis-factorial M32 reporter, mRNA; actives raise or lower the signal;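 further: background control marker of the multiplexed CIS panel rather than a real target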
In short: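 Using DMSO as baseline, bidirectional curve fits were applied to reporter mRNA signals. These came from transiently transfected HepG2 cells exposed for 24 h, with RNA analysed by RT-PCR, FAM primer extension, HpaI digestion and CE.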

[15] = ATG_M_06_CIS: Attagene CIS-FACTORIAL HepG2 Assay for M06 Transcription Factor (Internal Marker) (AID 2282950); conditions: HepG2 Attagene CIS-FACTORIAL M06 internal marker reporter; actives raise or lower the signal
In short: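 HepG2 cells transiently transfected with cis-regulated multiple reporter transcription units were exposed to chemical for 24 h; reporter mRNA was quantified by RT-PCR, 6-FAM primer labelling, HpaI digestion and capillary electrophoresis, fitted bidirectionally against DMSO.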

[16] = molecular target: Hypoxia-inducible factor 1-alpha (Homo sapiens) (UniProt Q16665); experiment: ATG_HIF1a_CIS: Attagene CIS-FACTORIAL HepG2 Assay for human Hypoxia Inducible Factor 1 (HIF1A) (AID 2282951); conditions: HepG2 Attagene cis-factorial HIF1a reporter transcription; actives raise or lower the signal
Sequence of Hypoxia-inducible factor 1-alpha (Homo sapiens) (Q16665 whole entry, looked up): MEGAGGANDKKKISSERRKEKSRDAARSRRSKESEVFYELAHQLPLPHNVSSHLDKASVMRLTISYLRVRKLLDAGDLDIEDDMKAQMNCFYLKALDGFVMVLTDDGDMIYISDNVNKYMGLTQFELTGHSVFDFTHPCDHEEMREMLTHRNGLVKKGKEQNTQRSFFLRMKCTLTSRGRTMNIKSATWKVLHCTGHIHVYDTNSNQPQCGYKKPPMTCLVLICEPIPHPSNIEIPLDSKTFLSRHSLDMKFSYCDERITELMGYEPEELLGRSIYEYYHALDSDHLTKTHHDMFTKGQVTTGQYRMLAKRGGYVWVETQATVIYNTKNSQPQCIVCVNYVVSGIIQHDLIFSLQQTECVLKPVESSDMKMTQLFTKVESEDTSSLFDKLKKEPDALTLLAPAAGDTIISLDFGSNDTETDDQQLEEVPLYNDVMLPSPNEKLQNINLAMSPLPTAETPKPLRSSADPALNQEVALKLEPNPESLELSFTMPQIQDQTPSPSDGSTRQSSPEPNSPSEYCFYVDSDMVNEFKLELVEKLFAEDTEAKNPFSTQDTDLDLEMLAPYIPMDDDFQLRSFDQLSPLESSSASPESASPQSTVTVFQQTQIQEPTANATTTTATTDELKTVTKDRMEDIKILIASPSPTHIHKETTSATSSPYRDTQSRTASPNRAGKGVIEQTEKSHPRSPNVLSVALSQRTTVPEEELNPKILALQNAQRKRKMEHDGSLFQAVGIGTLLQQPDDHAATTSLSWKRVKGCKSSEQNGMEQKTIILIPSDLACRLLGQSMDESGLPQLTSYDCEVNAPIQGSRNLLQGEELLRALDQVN
In short: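 Measures endogenous transcription-factor activity through cis-regulated reporter mRNA in HepG2. Cells dosed 24 h; transcripts quantified by RT-PCR with 6-FAM-labelled products separated by capillary electrophoresis; DMSO serves as negative control.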

[17] = molecular target: Hepatocyte nuclear factor 6 (Homo sapiens) (UniProt Q9UBC0); experiment: ATG_HNF6_CIS: Attagene CIS-FACTORIAL HepG2 Assay for human Hepatocyte Nuclear Factor 6 (HNF6) (AID 2282952); conditions: HepG2 Attagene cis-factorial HNF6 reporter transcription; actives raise or lower the signal
Sequence of Hepatocyte nuclear factor 6 (Homo sapiens) (Q9UBC0 whole entry, looked up): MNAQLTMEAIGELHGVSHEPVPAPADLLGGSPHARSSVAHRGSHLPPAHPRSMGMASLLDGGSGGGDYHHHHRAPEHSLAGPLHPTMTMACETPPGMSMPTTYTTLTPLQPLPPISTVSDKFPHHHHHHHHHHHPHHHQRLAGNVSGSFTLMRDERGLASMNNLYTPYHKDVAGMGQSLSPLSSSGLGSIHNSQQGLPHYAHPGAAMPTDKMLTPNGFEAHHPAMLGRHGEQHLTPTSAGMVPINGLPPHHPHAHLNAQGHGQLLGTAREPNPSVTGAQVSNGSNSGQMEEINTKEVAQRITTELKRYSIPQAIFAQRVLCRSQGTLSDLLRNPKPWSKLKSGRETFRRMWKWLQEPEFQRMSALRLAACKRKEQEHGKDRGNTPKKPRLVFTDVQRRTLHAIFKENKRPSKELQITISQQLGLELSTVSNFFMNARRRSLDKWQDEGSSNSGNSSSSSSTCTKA
In short: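 Endogenous factor activity read in transiently transfected HepG2 via promoter-regulated reporter transcripts. RNA harvested 24 h post-dosing, reverse-transcribed, PCR-amplified, FAM-labelled, HpaI-digested and resolved by capillary electrophoresis; fitted in both directions against DMSO.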

[18] = molecular target: Heat shock factor protein 1 (Homo sapiens) (UniProt Q00613); experiment: ATG_HSE_CIS: Attagene CIS-FACTORIAL HepG2 Assay for human Heat Shock Transcription Factor 1 (HSE) (AID 2282953); conditions: HepG2 HSE cis-reporter, Attagene RNA transcription; actives raise or lower the signal
Sequence of Heat shock factor protein 1 (Homo sapiens) (Q00613 whole entry, looked up): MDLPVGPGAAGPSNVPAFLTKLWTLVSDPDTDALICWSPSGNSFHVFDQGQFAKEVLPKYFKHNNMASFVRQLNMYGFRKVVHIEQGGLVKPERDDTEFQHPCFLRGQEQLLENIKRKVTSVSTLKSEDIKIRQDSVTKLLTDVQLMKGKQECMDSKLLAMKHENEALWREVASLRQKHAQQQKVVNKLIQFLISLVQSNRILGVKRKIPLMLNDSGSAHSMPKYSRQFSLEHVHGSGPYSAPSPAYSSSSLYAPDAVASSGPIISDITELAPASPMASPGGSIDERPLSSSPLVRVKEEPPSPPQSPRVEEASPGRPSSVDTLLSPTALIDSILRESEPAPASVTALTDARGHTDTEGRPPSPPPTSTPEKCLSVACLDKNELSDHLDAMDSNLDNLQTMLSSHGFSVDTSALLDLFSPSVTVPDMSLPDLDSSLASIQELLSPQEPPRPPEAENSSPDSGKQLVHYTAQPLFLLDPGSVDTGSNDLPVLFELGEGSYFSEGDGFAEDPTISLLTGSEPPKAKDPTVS
In short: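 HepG2 cells transiently transfected with multiple reporter transcription units under cis-regulatory promoter control, measuring endogenous transcription factor activity. After 24 h chemical exposure, reporter mRNA quantified by RT-PCR, fluorescent labelling, HpaI digestion and capillary electrophoresis; bidirectional fit versus DMSO.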

[19] = ATG_MRE_CIS: Attagene CIS-FACTORIAL HepG2 Assay for human Metal Responsive Element (MRE) (AID 2282954); conditions: HepG2 MRE cis-reporter transcription, Attagene multiplex; actives raise or lower the signal
In short: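 Multiplexed cis-reporter assay in human HepG2 liver cells, 24 h incubation with test chemical. Reporter transcripts measured by RT-PCR and capillary electrophoresis; values from bidirectional curve fitting versus DMSO.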

[20] = ATG_GRE_CIS: Attagene CIS-FACTORIAL HepG2 Assay for human Glucocorticoid Response Elements (GRE) (AID 2282947); conditions: HepG2 GRE cis-reporter, Attagene multiplex mRNA; actives raise or lower the signal
In short: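 Multiplexed cis-reporter mRNA induction, HepG2, 24 h post-dose. RT-PCR, FAM-labelled, HpaI-digested amplicons by CE. Bidirectional fit vs DMSO.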

Measured: AC50

O=S(=O)(O)c1ccc2ccccc2c1
not listed: [20]
inactive: all other assays above

O=C(O)C(F)(F)C(F)(F)C(F)(F)C(F)(F)C(F)(F)C(F)(F)C(F)(F)C(F)(F)C(F)(F)C(F)F
active: [6] 26.3 µM | [13] 27.1 µM | [19] 25.3 µM
inactive: all other assays above

c1ccc(-c2ccccc2-c2ccccc2)cc1
active: [6] 3.47 µM | [12] 27.1 µM | [13] 100 µM
inactive: all other assays above

O=C(O)C(F)(F)C(F)(F)F
inactive: all assays above

COC(OC(C)=O)c1ccccc1 (stereo not drawn)
inactive: all assays above

O=C(C=Cc1ccccc1)OCC=Cc1ccccc1
inactive: all assays above

OC[C@@H](O)[C@@H](O)[C@H](O)[C@@H](O)CO
inactive: [1] | [2] | [3] | [4] | [5] | [6] | [7] | [8] | [9] | [10] | [11] | [13] | [14] | [15] | [16] | [17] | [18] | [19]
active: [6] 30.6 µM

Reference: PubChem BioAssay (EPA / NIEHS)
